Assay: small-molecule microarray binders of probe aEGFR, primary screen, biochemical, biotinylated probe, 635/667 nm fluorescence (AID 1097);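 further: probe is a biotinylated anti-EGFR antibody binding compounds printed on slides; score combines fluorescence near 667 nm and signal to noise of each spot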
Conditions: higher = more signal

| SMILES | composite z-score |
| --- | --- |
| Cc1cc2c(c(=O)o1)[C@@H](O)[C@H]1O[C@H]1C2=O | -0.12 |
| Cc1ccc(S(=O)(=O)NC(CCc2ccccc2)CC(=O)C(C)(C)C)cc1 (centres undefined) | 0.045 |
| C[C@@H](c1ccccc1)N1C(=O)[C@H]2[C@H]3[C@H](O)[C@H](O)CC(=NO[C@@H]4O[C@H](CO)[C@@H](O)[C@H](O)[C@H]4O)[C@@H]3CC[C@H]2C1=O | 0.0271 |
| CCN1C(=O)[C@@H]2[C@H]3C(=CC[C@@H]2C1=O)C1(OCCCO1)[C@H]1O[C@H]1[C@H]3O | 0.0043 |
| CCOC(=O)[C@H](CC(C)C)NC(=O)CCC1CC(OC(=O)NCc2cccc3ccccc23)CC2(CCCC(COC(=O)NCCCN3CCCC3=O)O2)O1 (some centres undefined) | -0.0238 |
| CC(=O)OC[C@H]1OC(ON=CC[C@@H]2C=C[C@H](OC(C)=O)[C@@H](COC(C)=O)O2)[C@H](OC(C)=O)[C@@H](OC(C)=O)[C@@H]1OC(C)=O (some centres undefined) | 0.145 |
| COc1ccc(O[C@@H]2[C@H](O)CO[C@@H]2C=Cc2ccccc2)cc1 | -0.163 |
| O=C1[C@H]2[C@H]3[C@H](O)[C@H](O)CC(=NOC[C@@H](O)COCc4ccco4)[C@H]3CC[C@H]2C(=O)N1C[C@@H]1CCCO1 | 0.0872 |
| CC(C)=CCCC(C)=CCON=C1C[C@@H](O)[C@@H](O)[C@@H]2[C@@H]3C(=O)N(C(C)(C)C)C(=O)[C@@H]3CC[C@@H]12 | -0.0594 |
| C#CCCCON=C1C[C@@H](O)[C@@H](O)[C@@H]2[C@@H]3C(=O)N(CCC(=O)OCC)C(=O)[C@@H]3CC[C@H]12 | -0.0419 |
| C[C@H]1CC[C@H]2C(=O)O[C@H](COc3ccc(C(C)(C)C)cc3)CN2[C@@H]1c1ccc(Br)cc1 | -0.143 |
| CC(C)=CCCC(C)=CCON=C1C[C@@H](O)[C@@H](O)[C@@H]2[C@@H]3C(=O)N(c4cccc(Oc5ccccc5)c4)C(=O)[C@@H]3CC[C@@H]12 | -0.0302 |
| COc1ccc(O[C@H]2C=C[C@@H](c3ccccc3)O[C@@H]2COC(=O)CCC(C)=NOC(C)CN2CCCc3nc(C)c(C)cc32)cc1 (some centres undefined) | -0.0106 |
| COC(=O)[C@H](C)NC(=O)CCC1CC(OC(=O)NCc2cccc3ccccc23)CC2(CCCC(COC(=O)NCC(c3ccccc3)c3ccccc3)O2)O1 (some centres undefined) | -0.0509 |
| C=COC[C@@H]1CN2[C@@H](CC[C@@H](C)[C@@H]2c2ccc(Br)cc2)C(=O)O1 | -0.267 |
| CCOC(=O)[C@H](CC(C)C)NC(=O)CCC1CC(OC(=O)NCc2cccc3ccccc23)CC2(CCCC(COC(=O)NCCC(C)C)O2)O1 (some centres undefined) | 0.0031 |
| CCOC(=O)[C@H](Cc1ccccc1)NC(=O)CCC1CC(OC(=O)NCCc2ccc(F)cc2)CC2(CCCC(COC(=O)NCCc3ccccc3OC)O2)O1 (some centres undefined) | 0.0846 |
| CO[C@H](C1CCCCC1)[C@H](C)C=CCC(=O)OCCCc1ccccc1 | -0.134 |
| O=C1C[C@@H](O)[C@@H](O)[C@@H]2[C@@H]3C(=O)N(Cc4ccccc4)C(=O)[C@@H]3CC[C@@H]12 | -0.0432 |
| CCN1C(=O)[C@H]2[C@H]3[C@H](O)[C@H](O)CC(=NOCC(C)C)[C@@H]3CC[C@H]2C1=O | 0.051 |
| COC(=O)CC=C[C@@H](C)[C@@H](C=NOC[C@H]1O[C@H](c2ccccc2)C=C[C@@H]1Oc1ccc(OC)cc1)OC | -0.253 |
| CC(CCN1CCc2nc(-c3ccccc3)c(-c3ccccc3)cc2C1)=NOC[C@@H](O)[C@H]1O[C@@H]2OC(C)(C)O[C@@H]2[C@H]1O | -0.0409 |
| O=C(NN=C1C[C@@H](O)[C@@H](O)[C@@H]2[C@@H]3C(=O)N(C4CCCCC4)C(=O)[C@@H]3CC[C@@H]12)OCc1ccccc1 | -0.0262 |
| COc1ccc(O[C@H]2C=C[C@@H](c3ccccc3)O[C@@H]2CON=C(C)CCC(=O)OC[C@H]2O[C@H](c3ccccc3)C=C[C@@H]2Oc2ccc(OC)cc2)cc1 | -0.267 |
